Screening data (PubChem BioAssay)
miR-21 reporter – qHTS Assay for Modulators of miRNAs and/orActivators of miR-21. HeLa miR-21 FLuc reporter, luciferase, 48 h. Potency, µM (highest dose often 38.3 µM), inactives show at the highest dose activity change, positive = activation, usual class: activators. 340,000 tested, under 10 active;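 also: % of control where 0% means no effect; miR-21 action dims this reporter so a rising signal means less miR-21 action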
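Using DMEM plus 10% FBS, HeLa miR-21-FLuc cells are incubated with test compounds (final up to about 40uM) for 48 hours; firefly luciferase signal is then imaged following reagent-mediated lysis.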
DT40 TDP1 CPT – qHTS for Inhibitors of human tyrosyl-DNA phosphodiesterase 1 (TDP1): qHTS in cells in presence of CPT. chicken DT40 Tdp1-/-;hTDP1 cells + 20 nM CPT, ATP luminescence, 48 h. Potency, µM (top dose mostly 46.2 µM), for the others: at the highest dose activity change, negative = growth inhibition, hits mostly inhibitors. hit rate 12% among 420,000; also: potency is read from the fitted curve at half-maximal effect; % is scaled to controls: 0 for no effect and ±100 for the full control effect; nearly all actives have a fitted effect of over 55% in size
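Chicken DT40 Tdp1-/- cells complemented with human TDP1, 400 cells/well, exposed to compounds plus 20 nM camptothecin for at least 48 h at 37 C; viability read as ATP content by CellTiter-Glo luminescence.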
uPA generation – qHTS for Inhibitors of Cell Surface uPA Generation; AID 540303, 2011; hit rate 0.31% among 330,000; Potency, µM (top dose mostly 38.3 µM), without a hit: at the top dose activity change, negative = inhibition, hits mostly inhibitors; cell surface uPA generation assay, qHTS; active = well fitted inhibition curve with a large enough effect; inconclusive = small, poorly fitted or top-dose-only effect; inactive = no such curve, though single readings can be large or run the other way; tested in mouse RAW 264.7 cells; also: potency is read from the fitted curve at half-maximal effect; % is scaled to controls: 0 for no effect and ±100 for the full control effect; nearly all actives have a fitted effect of over 55% in size
TDP1 inh – qHTS Assay for Inhibitors of Tyrosyl-DNA Phosphodiesterase (TDP1); recombinant TDP1, AlphaScreen DNA substrate cleavage; hit rate 0.28% among 350,000; Potency, µM (series often up to 130 µM), for the others: at the top dose activity change, negative = inhibition, actives largely listed as inhibitors; Tyrosyl-DNA phosphodiesterase 1 (Homo sapiens), Q9NUW8; also: potency is read from the fitted curve at half-maximal effect; % is scaled to controls: 0 for no effect and ±100 for the full control effect; nearly all actives have a fitted effect of over 40% in size
Target sequence (Q9NUW8 whole entry, looked up): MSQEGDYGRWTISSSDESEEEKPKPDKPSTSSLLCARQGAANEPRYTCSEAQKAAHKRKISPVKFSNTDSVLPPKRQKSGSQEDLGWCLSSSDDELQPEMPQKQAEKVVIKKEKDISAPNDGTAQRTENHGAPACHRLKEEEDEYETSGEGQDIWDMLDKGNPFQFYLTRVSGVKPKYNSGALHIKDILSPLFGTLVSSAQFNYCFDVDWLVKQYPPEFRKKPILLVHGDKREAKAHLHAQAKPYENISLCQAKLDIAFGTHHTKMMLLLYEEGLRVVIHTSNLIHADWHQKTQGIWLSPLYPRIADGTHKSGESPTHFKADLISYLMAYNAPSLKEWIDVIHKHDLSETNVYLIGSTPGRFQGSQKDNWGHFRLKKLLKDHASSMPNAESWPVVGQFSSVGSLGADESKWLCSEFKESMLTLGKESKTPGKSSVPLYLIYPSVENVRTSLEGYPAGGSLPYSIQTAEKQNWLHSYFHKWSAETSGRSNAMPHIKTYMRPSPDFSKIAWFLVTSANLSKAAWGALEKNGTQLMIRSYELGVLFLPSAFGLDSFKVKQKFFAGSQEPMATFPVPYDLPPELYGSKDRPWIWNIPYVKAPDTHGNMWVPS
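Signal: AlphaScreen proximity between streptavidin donor and anti-FITC acceptor beads on intact substrate. Reaction: Tdp1 1 nM, substrate 15 nM final, 5 min RT after 15 min compound preincubation.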
DT40 TDP1 no CPT – qHTS for Inhibitors of human tyrosyl-DNA phosphodiesterase 1 (TDP1): qHTS in cells in absence of CPT | DT40 Tdp1-/- hTDP1 cells, no CPT, ATP luminescence, 48 h | Potency, µM (doses to about 46.2 µM), inactives show at the highest dose activity change, negative = growth inhibition, usual class: inhibitors | hit rate 15% among 420,000; also: potency is read from the fitted curve at half-maximal effect; % is scaled to controls: 0 for no effect and ±100 for the full control effect; nearly all actives have a fitted effect of over 55% in size
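Chicken DT40 Tdp1-/- cells complemented with human TDP1, screened without camptothecin (DMSO vehicle only), 400 cells/well. Compounds pin-transferred, cells incubated at 37 °C for at least 48 hr. Growth read as ATP-dependent luminescence (CellTiter-Glo, 30 min at RT).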
Starred values were filed as active, the others as inactive; ? = inconclusive; . = no result shown; ! = a repeat was not active; [ ] = remark or other dose. Hits are enriched below; roughly 16% of the tested compounds scored in any of these assays. Unless noted, calls follow the shape of the dose curve; as a rule, active = well fitted curve in the direction sought with a large enough effect; inconclusive = small, poorly fitted or top-dose-only effect, or another doubt; inactive = no such curve, though single readings can be large; an effect the other way counts as inactive or inconclusive.

SMILES | miR-21 reporter | DT40 TDP1 CPT | uPA generation | TDP1 inh | DT40 TDP1 no CPT
COc1ccc(Nc2nc3ccc(C)cn3c(=O)c2/C=N/O)cc1 | -7% | 5.8µM* | -16% | -5% | 6.5µM*
CC1(OC(=O)CCc2ccccc2)C(=O)C=C2C=C(c3ccc(C#N)cc3)N(CCc3c[nH]c4ccccc34)C=C2C1=O (configuration not stated) | 5% | ? | 1% | -1%[12.3 µM] | -28%
CNCCCOc1ccc(C(C)(C)c2ccccc2)cc1 | -10% | . | . | -1% | .
CCN1CCN(C(=O)c2cc3c(=O)n(C)c4ccccc4c3n2C)CC1 | -1% | 6% | -8% | 8% | -9%
COc1ccc(CN2C(=O)C(CC(=O)NC3CCCCC3)CC(C(=O)N(C(C)C)C(C)C)=C2C)cc1 (configuration not stated) | . | ? | . | . | 15µM*
COc1ccc(C(O)c2nc(-c3cccc(C(=O)O)c3)cs2)cc1 (configuration not stated) | . | -9% | . | . | 0%
Cc1ccc(-c2noc(CCCC(=O)Nc3cccnc3)n2)cc1 | ? | ? | 0% | 7% | 21µM*
Cn1c(=O)c2cc(NC(=S)NCc3ccccc3F)ccc2n1C | . | 0% | . | . | -23%
C=CC(=O)NC(NC(=O)C=C)c1ccccc1F | 0% | 2% | 3% | -3% | -9%
COc1ccccc1OCCSc1nc2ccccc2c(=O)[nH]1 | -30% | ? | 1% | 0% | ?
Cc1ccc(F)cc1NC(=O)CSc1nc(-c2cccs2)cc(C(F)(F)F)n1 | -2% | ? | . | -2% | ?
Cc1nn(-c2ccccc2)c(C)c1NS(=O)(=O)c1ccccc1 | 24% | 1% | . | 7% | -9%
Cc1n[nH]c(C)c1S(=O)(=O)N1CCCC(C(=O)Nc2ccc(Cl)cc2)C1 (configuration not stated) | 24% | ? | . | 0% | 7.3µM*
CCOc1cc(S(=O)(=O)n2cc(-c3ccc(F)cc3)c(N)n2)cc(OCC)c1OCC | 27% | ? | -1% | 1% | 13µM*
CC1C=CC(C)C(C(=O)c2ccccc2)C1C(=O)c1ccccc1 (configuration not stated) | . | 13µM* | . | . | 23µM*
c1ccc(NN(Cc2ccncc2)c2ccccc2)cc1 | . | -24% | . | . | ?
C=C1C(=O)[C@]23C[C@H]1CC[C@H]2[C@]1(C)[C@@H](OC(C)=O)CC[C@@](C)(C(=O)O)[C@H]1C[C@@H]3O | . | 1µM* | . | . | 1µM*
COc1cc(C)ccc1OCC(=O)NC1CCCCCC1 | . | 0% | 3% | 0% | ?
CC1=NN(C(=O)c2ccccc2)C(O)(c2ccc(Br)cc2)C1 (configuration not stated) | -32% | 5.8µM* | 2% | 3% | ?
O=C1C=CC2=C3c4cc(O)c(O)cc4CC3(O)COC2=C1O (configuration not stated) | . | 16µM*! | -9% | ? | ?
Cc1cc(C)nc(N2CCCC(C(=O)NC(C)C)C2)n1 (configuration not stated) | -1% | -9% | 10% | -2% | 2%
Cc1ccc(N2CC(c3nnc(NC(=O)c4ccco4)s3)CC2=O)cc1C (configuration not stated) | 1% | ? | . | -4% | -19%
CCSc1nc(-c2ccccc2OC)nc2c1Cc1c(CO)cnc(C)c1O2 | -3% | 8.2µM* | . | 3% | 8.2µM*
COc1ccc(NS(=O)(=O)c2ccc3[nH]c4c(c3c2)CCCCC4)cc1 | -11% | 16µM* | . | 3% | 23µM*
Cc1ccc(C(=O)COC(=O)CCN2C(=O)C3C4CCC(C4)C3C2=O)cc1[N+](=O)[O-] (configuration not stated) | -1% | -10% | -3% | 5% | 10%
SMILES | miR-21 reporter | DT40 TDP1 CPT | uPA generation | TDP1 inh | DT40 TDP1 no CPT
COc1ccccc1OCC(=O)NNC(=O)c1ccc(F)c(S(=O)(=O)N2CCOCC2)c1 | . | -13% | 0% | 0% | -14%
COc1ccc(C(=O)OCc2c(-c3ccccc3)ncc3ccccc23)cc1 | . | 16µM* | -5% | -4% | ?
CCc1ccc2c(c1)C(C)=CC(C)(C)N2 | 1% | ? | 10% | -3% | ?
Fc1ccccc1C(c1nnnn1C1CCCC1)N1CCN(Cc2ccccc2)CC1 (configuration not stated) | -3% | 21µM* | 8% | 2% | 12µM*
N#Cc1ccccc1OCC(=O)Nc1nc(-c2ccccn2)cs1 | . | 2.9µM* | . | . | 5.2µM*
CC(=O)C(Sc1nccc(-c2cccs2)n1)C(C)=O | -51% | ? | -2% | 3% | 18µM*
O=C(NC1CCCc2ccccc21)c1cccc(F)c1 (configuration not stated) | . | -12% | 0% | . | -27%
CC(=O)NC(c1ccc(C(C)C)cc1)c1c(O)ccc2ccccc12 (configuration not stated) | . | -21% | 6% | . | ?
O=C(Nc1ccc(F)c(F)c1)c1ccccc1-c1ccccc1 | 0% | -4% | -4% | 0% | 16%
O=C(NCCc1ccccc1)c1ccccc1C(F)(F)F | . | 1% | . | . | -5%
Cc1sc2nc(-c3ccccn3)[nH]c(=O)c2c1-c1ccccc1 | -19% | 9.2µM* | -13% | -5% | 10µM*
Cc1nc(Nc2cc(F)ccc2C)c2nnn(Cc3ccccc3)c2n1 | 4% | ? | -1% | . | 21µM*
CN(C1CCCCC1)S(=O)(=O)c1ccc(Cl)c(C(=O)O)c1 | -1% | -22% | 3% | 4% | -15%
O=C(NCCN1C(=O)S/C(=C\c2cccc(Cl)c2Cl)C1=O)C1=COCCO1 | 0% | 1.5µM* | -9% | 0%[56.1 µM] | 2.6µM*
OC[C@H]1O[C@@H](O[C@@H]2[C@@H](CO)O[C@@](O)(CO)[C@H]2O)[C@H](O)[C@@H](O)[C@H]1O | . | -4% | 17% | . | 8%
CCCN1CCC(=O)N([C@H](CSc2ccccc2)Cc2ccccc2)CC1 | -1% | 11µM* | -9% | . | 11µM*
COc1ccccc1C(=O)Nc1ccc(OCc2cc(=O)n3ccc(C)cc3n2)cc1 | -8% | -10% | . | 3% | ?
COC(=O)CNC(=O)/C=C/c1ccc(OC)cc1 | -22% | -8% | . | 0% | 3%
Cc1ccc(NCc2nnc(SCC(=O)N3CCCc4ccccc43)o2)c(C)c1 | -4% | 5.8µM* | 2% | 7% | 18µM*
